Only some compounds are listed: those with a hit (about 9.3% of all), similar ones and a draw of the others.
NPC1 prom act = NPC1 promoter activation. Huh7 NPC1 promoter luciferase reporter, 24 h. Potency, µM (top dose mostly 9.22 µM), for the others: at the top dose activation, hits mostly activators. 320,000 tested, 2.4% active; note: % of control where 0% means no effect; nearly all actives have a fitted effect of over 60% in size
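Luminescence read-out of NPC1 promoter-driven luciferase in stably transfected Huh7 cells; compounds delivered in DMSO and left 24 h at 37C, 5% CO2, qHTS titration format.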
ELG1 repair inh = ELG1-dependent DNA repair inhibition. 330,000 tested, 2.3% active. Potency, µM (highest dose often 46.1 µM), without a hit: at the highest dose activity change, negative = inhibition, actives largely listed as inhibitors. HEK293T ELG1-luciferase reporter, luminescence, 16 h; DNA damage induced by 5-fluorouridine. AID 504467; note: % is set by controls: 0 for no effect and ±100 for the full control effect; nearly all actives have a fitted effect of over 55% in size
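DMSO vehicle served as the neutral condition. Each well held 2,000 cells given 5-fluorouridine plus compound; after 16 hr at 37 °C/5% CO2, ONE-Glo was added and luciferase measured 30 min later.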
FLuc modulator = firefly luciferase modulation, counter-screen for miR-21 project; P08659; purified FLuc, Km substrates, luminescence inhibition; Potency, µM (highest dose often 57.5 µM), for inactives: at the top dose activity change, negative = inhibition, actives largely listed as inhibitors; 360,000 tested, 6.9% active; AID 588342;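 note: plate controls were vehicle for no effect and reference inhibitor for full effect; nearly all actives have a fitted effect of over 55% in size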
Target sequence (P08659 whole entry, looked up): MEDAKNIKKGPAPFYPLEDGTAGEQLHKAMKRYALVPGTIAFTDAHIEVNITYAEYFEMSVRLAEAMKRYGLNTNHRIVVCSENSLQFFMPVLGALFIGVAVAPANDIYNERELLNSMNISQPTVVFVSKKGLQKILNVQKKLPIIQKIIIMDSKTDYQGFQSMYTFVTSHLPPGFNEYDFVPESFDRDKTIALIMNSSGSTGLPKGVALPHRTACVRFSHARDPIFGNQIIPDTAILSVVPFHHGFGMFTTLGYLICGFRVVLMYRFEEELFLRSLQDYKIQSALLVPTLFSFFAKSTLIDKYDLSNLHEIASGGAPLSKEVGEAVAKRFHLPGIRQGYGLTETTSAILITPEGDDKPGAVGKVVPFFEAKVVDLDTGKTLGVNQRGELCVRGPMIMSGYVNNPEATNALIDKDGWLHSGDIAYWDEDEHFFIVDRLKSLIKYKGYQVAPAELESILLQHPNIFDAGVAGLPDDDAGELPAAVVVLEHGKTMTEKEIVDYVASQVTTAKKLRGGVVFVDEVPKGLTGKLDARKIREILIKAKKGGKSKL
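Biochemical qHTS of compounds, final roughly 60 µM downward over six points, against 10 nM purified firefly luciferase using Km concentrations of substrates (10 uM D-luciferin, 10 uM ATP) in Tris acetate pH 7.5 buffer; luminescence output.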
ELG1 genotox = genotoxicity induction in ELG1-luciferase HEK293T cells. Potency, µM (series often up to 46 µM), without a hit: top-dose activity change, positive = activation, hits mostly activators. HEK293T ELG1-luciferase reporter, luminescence, 16 h. 330,000 tested, 1.3% active; note: % of control where 0% means no effect; nearly all actives have a fitted effect of over 60% in size
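Genotoxicity was scored as increased ELG1-luciferase reporter signal, measured by ONE-Glo luminescence (30 min, room temperature). Compound or vehicle exposure of the HEK293T reporter cells lasted 16 hr at 37°C.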
SMN2 splice enh = enhancers of SMN2 splice variant expression; HEK293 SMN2-luciferase splicing reporter, luminescence, 30-36 h; Potency, µM (series often up to 46.1 µM), for the others: at the highest dose activity change, positive = activation, actives largely listed as activators; 210,000 tested, 2.8% active; note: % of control where 0% means no effect; nearly all actives have a fitted effect of over 55% in size
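HEK293 cells carry an SMN2 minigene-luciferase reporter in which exon 7 inclusion puts luciferase in frame. Cells were seeded at 2000 cells/well, attached for 10-12 hours, then exposed to compounds for 30-36 hours at 37C before ONE-Glo luminescence.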
Rab9 prom act = activates the Rab9 promoter. Potency, µM (series often up to 9.22 µM), for the others: at the top dose activation, negative = inhibition, most hits filed as activators. Huh7 Rab9 promoter-luciferase reporter, luminescence, 24 h. 320,000 tested, 2.8% active; note: % of control where 0% means no effect; nearly all actives have a fitted effect of over 60% in size
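Measured in stably transfected Huh7 cells bearing a Rab9 promoter–luciferase construct: 24 h compound treatment at 37 °C, followed by luminescence detection.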
An asterisk follows results filed as active; ? = inconclusive; · = no result given. Calls come from the whole dose curve; as a rule, active = well fitted curve in the direction sought with a large enough effect; inconclusive = small, poorly fitted or top-dose-only effect, or another doubt; inactive = no such curve, though single readings can be large; an effect the other way counts as inactive or inconclusive. Potency is the fitted concentration of half-maximal effect.

SMILES	NPC1 prom act	ELG1 repair inh	FLuc modulator	ELG1 genotox	SMN2 splice enh	Rab9 prom act
Cc1nc2cc(-c3cccc(F)c3)nn2c(C)c1CCC(=O)NC1CCCCC1	·	·	12µM*	·	-12.5%	·
O=C(Nc1ccc(Cl)cc1)OCc1ccccn1	2.51µM*	?	12µM*	17.7%	12.6µM*	2.24µM*
O=C(CCl)Nc1ccc(S(=O)(=O)Nc2nccs2)cc1	-13.6%	-7.7%	1.5%	-14.1%	·	15.0%
COc1ccc(/C=N/Nc2ncc(Br)cn2)c(OC)c1	8.7%	?	2.69µM*	7.3µM*	22.4µM*	?
COc1ccc(-c2nc(C)c(CCNC(=O)c3cccs3)s2)cc1	·	·	26.9µM*	·	·	·
O=C(C1CCN(C2CCN(C/C(Cl)=C/c3ccccc3)CC2)CC1)N1CCOCC1	6.7%	-6.0%	-0.1%	-4.7%	·	-2.7%
COc1ccc(NC(=O)c2cc(-c3ccc(OC)c(OC)c3)nc3ccccc23)c(OC)c1	13.8%	?	7.57µM*	-0.1%	·	18.1%
COc1ccc(-n2cnc3cc(NS(=O)(=O)c4ccc(C)cc4)ccc32)cc1	-4.3%	?	-0.1%	2.5%	-20.3%	-5.7%
O=C(Nc1ccc(S(=O)(=O)N2CCCCC2c2cccnc2)cc1)c1c(F)cccc1F (stereo unspecified)	-2.6%	?	5.9%	-11.8%	-23.5%	2.3%
Cc1sc2ncnc(NCCc3ccc(S(N)(=O)=O)cc3)c2c1C	-17.7%	18.4µM*	4.1%	-17.6%	-98.9%	-28.1%
CCOC(=O)c1cc2c(nc1NC(=S)NCc1ccccc1)CCCC2	?	?	?	?	11.2µM*	?
CCOC(=O)c1cccc(NC(=O)c2ccc3c(c2)OCO3)c1	0.398µM*	?	8.49µM*	?	·	0.224µM*
O=c1oc2ccc(Br)cc2cc1-c1nc(-c2ccccc2)no1	·	·	-0.9%	·	12.2%	·
COc1ccc(NC(=O)c2c(-c3c(Cl)cccc3Cl)noc2C)c(OC)c1	-5.5%	23.1µM*	0.7%	-4.7%	·	-0.7%
COc1cccc2c1ncc1c(-c3ccc(C)cc3)nn(-c3ccc(F)cc3)c12	·	·	-3.4%	·	·	·
C/C(=N\Nc1ccc(S(N)(=O)=O)cc1[N+](=O)[O-])c1ccccc1O	-0.2%	-10.6%	3.1%	3.9%	·	-6.4%
CC(=O)Nc1ccc(Nc2nc(C)c([N+](=O)[O-])c(Nc3ccccc3)n2)cc1	-5.8%	14.6µM*	5.0%	-16.4%	-59.3%	-16.2%
COc1ccc(Cc2nnc(NC(=O)c3cccc(F)c3)s2)cc1OC	2.0%	1.1%	1.2%	-0.3%	·	-1.4%
CCN(CCO)c1ccc(N=Nc2cc(C)[nH]n2)cc1	?	?	0.269µM*	?	·	?
Clc1ccc(Cc2nc(-c3ccncc3)no2)cc1	-2.6%	3.9%	-13.1%	6.8%	·	4.9%
Cc1cc(C)cc(NC(=O)Nc2ccc(N3CCCCC3)cc2)c1	3.55µM*	?	2.69µM*	?	·	3.98µM*
CCOC(=O)Cc1csc(NC(=O)c2ccc(S(=O)(=O)N3CCCCC3)cc2)n1	-6.6%	-33.7%	-0.6%	-6.1%	-23.8%	-6.6%
Cc1nc(N2CCN(C(=O)c3ccco3)CC2)c2c3c(sc2n1)CCC3	-3.4%	23.1µM*	-1.4%	-8.9%	1.2%	-8.2%
Cc1ccc(F)cc1NC(=O)/C=C/c1ccc(S(=O)(=O)N2CCOCC2)cc1	·	23.1µM*	·	-0.2%	·	·
CCOC(=O)Nc1ccc2c(C)cc(=O)oc2c1	?	?	15.1µM*	18.4µM*	14.1µM*	?
SMILES	NPC1 prom act	ELG1 repair inh	FLuc modulator	ELG1 genotox	SMN2 splice enh	Rab9 prom act
Cc1c(C(=O)O/N=C(\N)c2ccccn2)cccc1[N+](=O)[O-]	3.16µM*	?	0.301µM*	2.06µM*	·	0.794µM*
CCOC(=O)N1CCN(C(=O)c2cc(COc3ccc(F)cc3F)on2)CC1	18.4%	?	?	?	·	?
Oc1ccc(/C=N/N=C(c2ccccc2)c2ccccc2)c(O)c1O	-9.1%	-17.1%	?	-4.1%	7.2%	-3.5%
COc1cc(OC)cc(C(=O)N[C@H](C(=O)OCC(=O)c2ccc(F)cc2)C(C)C)c1	-3.6%	-6.8%	10.7µM*	1.3%	-1.2%	2.0%
O=C(CSc1nnnn1-c1ccccc1F)Nc1nc2ccccc2s1	-0.9%	?	13.8%	?	-67.8%	6.7%
Cc1ccc(N=CC2=C(O)CC(C)(C)CC2=O)nc1	-0.2%	7.0%	23.9µM*	0.5%	-8.6%	1.1%
COc1ccccc1OCC(=O)Nc1ccccn1	?	?	3.38µM*	2.06µM*	·	3.16µM*
CCOC(=O)c1cnc2cc(-c3ccc(Cl)cc3)nn2c1-c1ccccc1	·	·	-0.2%	·	-13.7%	·
Cc1ccc(OCCn2c(Br)nc3c2c(=O)n(C)c(=O)n3C)cc1	-10.7%	5.17µM*	7.2%	0.6%	-87.4%	-16.2%
CCCCOc1ccc(-c2nnn(CCC(=O)N3CCOCC3)n2)cc1	?	?	12µM*	?	-19.6%	?
CC1=C(C(=O)Nc2ccc(C)cc2C)C(c2ccccc2F)n2nc(SCC(=O)c3ccc(C)cc3)nc2N1 (stereo unspecified)	·	·	-5.3%	·	·	·
COCCCN=C1NN=C(c2cc(C)n(-c3ccccc3)c2C)CS1	?	?	4.26µM*	?	-63.0%	1.26µM*
O=C(NC(=S)Nc1nc2c(s1)CCCC2)c1ccc(C(=O)c2ccccc2)cc1	6.3%	?	-7.7%	1.0%	-22.9%	-1.0%
CC1(C)CC(NC(=O)c2c(N)no[n+]2[O-])CC(C)(C)N1	-0.2%	-8.6%	-0.2%	-2.4%	-20.8%	2.6%
Cc1cc(C)cc(OCC(=O)Nc2ccncc2)c1	0.2%	15.8µM*	-2.4%	-5.4%	·	1.4%
Cc1ccc(N2C(=O)c3n[nH]c(C)c3C2c2ccccc2Cl)cc1 (stereo unspecified)	·	·	-14.6%	·	10.6%	·
C/C(=N\NC(=O)COc1ccc(C(C)(C)C)cc1)c1cc2ccccc2o1	2.82µM*	?	0.301µM*	17.0%	17.8µM*	3.55µM*
CN(C)c1ccc(/C=C2/SC(=O)N(CCN=C3NS(=O)(=O)c4ccccc43)C2=O)cc1	?	?	-12.9%	12.5%	·	?
COc1ccccc1N1CCN(c2ccc(-c3ccccc3)nn2)CC1	?	?	0.757µM*	?	?	0.282µM*
Cc1ccc(NC(=O)CCC(=O)NNS(=O)(=O)c2ccccc2)cc1C	0.6%	0.5%	0.3%	-0.4%	12.6%	-1.3%
CCOc1ccc(-c2noc(-c3ccncc3)n2)cc1OCC	-1.3%	?	1.6%	16.6%	13.6%	0.6%
O=C(c1ccco1)N1CCN(Cc2nc3ccc([N+](=O)[O-])cc3c(=O)n2-c2ccccc2F)CC1	-2.4%	23.1µM*	0.5%	-5.8%	-1.9%	-0.6%
